CYP2C9 act – human CYP2C9 activators, primary screen, biochemical, luminescence; Cytochrome P450 2C9 (Homo sapiens), P11712; recombinant CYP2C9, luciferin-H conversion; hits give high values; factor 1 = untreated enzyme, 0 = blocked; activation factor at 5 µM; 96,000 tested, 1.4% active; AID 1024, 2008;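 active means activation factor of 2 or more for CYP2C9 at a 5 µM dose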;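 further: 0 = sulfaphenazole-blocked wells and 1 = vehicle-only wells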
PLK1 PBD inh – Plk1 polo box domain binding inhibitors, primary screen, biochemical, fluorescence polarization; Serine/threonine-protein kinase PLK1 (Homo sapiens), P53350; Plk1 PBD phosphopeptide binding; inhibition, %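 (tested at about 20 µM)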; 97,000 tested, 0.13% active; AID 693, 2007; in the data active means inhibition above about 34%, passing the limit was not always enough
CYP2C9 inh – blockers of cytochrome P450 2C9 activity – biochemical, luminescence, ADME assay, primary screen. P11712. CYP2C9 Supersomes, luciferin-H conversion. inhibition, % at 5 µM. 96,000 tested, 20% active. AID 777, 2007;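 active means blocking of liver enzyme CYP2C9 beyond about 50% at 5 µM, limit read from the data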
PLK1 kinase inh – human PLK1 kinase inhibitors, primary screen, biochemical, TR-FRET | 97,000 tested, 0.53% active | recombinant PLK1 kinase, TR-FRET peptide phosphorylation | inhibition, % at 10 µM;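 active means inhibition of 50% or more in the single-concentration screen; inactive means inhibition below 50%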;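 further: 0% = DMSO max control and 100% = H-89 dihydrochloride min control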
CYP2C19 inhib – blockers of cytochrome P450 2C19 activity – biochemical, luminescence, ADME assay, primary screen; P33261; CYP2C19 Supersomes, luciferin-H EGE luminescence, 30 min; inhibition, % at 5 µM; 96,000 tested, 21% active; AID 778, 2007;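 active means CYP2C19 inhibition above a set limit at 5 µM in the primary screen, cut at about 50% in these data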;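 further: plate controls were negative control wells for no effect and 2.5 mM tranylcypromine positive control for full effect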
Target sequence (P33261 whole entry, looked up): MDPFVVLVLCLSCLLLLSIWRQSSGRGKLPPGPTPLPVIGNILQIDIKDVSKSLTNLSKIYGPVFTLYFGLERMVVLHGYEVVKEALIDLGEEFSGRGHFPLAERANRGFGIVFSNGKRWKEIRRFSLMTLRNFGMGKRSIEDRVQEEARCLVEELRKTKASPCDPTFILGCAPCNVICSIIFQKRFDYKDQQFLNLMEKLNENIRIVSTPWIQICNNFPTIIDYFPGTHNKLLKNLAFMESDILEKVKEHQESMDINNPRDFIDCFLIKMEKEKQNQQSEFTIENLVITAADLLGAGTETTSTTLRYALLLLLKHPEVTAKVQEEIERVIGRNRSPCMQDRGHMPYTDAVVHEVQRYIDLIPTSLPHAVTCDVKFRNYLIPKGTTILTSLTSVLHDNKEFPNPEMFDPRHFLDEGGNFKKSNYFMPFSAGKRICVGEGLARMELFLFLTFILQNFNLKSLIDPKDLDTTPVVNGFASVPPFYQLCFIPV
CYP2C19 act – human CYP2C19 activators, primary screen, biochemical, luminescence; recombinant CYP2C19, luciferin-H EGE luminescence; hits give high values; 0 = fully inhibited enzyme, 1 = untreated enzyme; activation factor at 5 µM; 96,000 tested, under 10 active; AID 1025, 2008;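 active means activation factor of at least 2 at 5 µM in the primary screen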;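 further: 0 = wells with 2.5 mM tranylcypromine and 1 = vehicle-only wells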
* = called active by the depositor. An excerpt weighted towards active compounds, which were near 28% of everything screened.

Results for Cc1ccccc1C(=O)OCCCN=C1NS(=O)(=O)c2ccccc21 ?
PLK1 PBD inh: 7; PLK1 kinase inh: -17

What do the screens show for `CCn1c(-c2ccccc2Cl)nn(CC(=O)Nc2ccc(OC)cc2)c1=S`?
CYP2C9 act: 0.4; PLK1 PBD inh: 17; CYP2C9 inh: 60*; PLK1 kinase inh: -20; CYP2C19 inhib: 56*; CYP2C19 act: 0.4

How did OCCNc1ccc(Cl)cc1 do in these assays?
CYP2C9 act: 0.9; PLK1 PBD inh: -4; CYP2C9 inh: 7; PLK1 kinase inh: -7; CYP2C19 inhib: 19; CYP2C19 act: 0.8

How did COc1ccc(Nc2sc(C(=O)c3ccc(Cl)cc3)c(N)c2C(=O)Nc2ccccc2OC)cc1 do in these assays?
CYP2C9 act: 0.2; PLK1 PBD inh: -33; CYP2C9 inh: 76*; PLK1 kinase inh: -12; CYP2C19 inhib: 39; CYP2C19 act: 0.6

Results for FC(F)(F)c1cc(-c2ccco2)nc(NCc2cccnc2)n1 ?
CYP2C9 act: 0.3; PLK1 PBD inh: -10; CYP2C9 inh: 66*; PLK1 kinase inh: -7; CYP2C19 inhib: 85*; CYP2C19 act: 0.2

Results for Cc1ccc2c(n1)sc1c(N)ncnc12 ?
CYP2C9 act: 1; PLK1 PBD inh: -13; CYP2C9 inh: -3; PLK1 kinase inh: 26; CYP2C19 inhib: -6; CYP2C19 act: 1.1

What do the screens show for `Cc1ccc(SCC(=O)NCc2ccco2)cc1`?
PLK1 PBD inh: 3; PLK1 kinase inh: -10

How did CCOC(=O)c1sc(NC(=O)c2cc3n(n2)C(C(F)(F)F)CC(c2ccccc2)N3)c(C(=O)OCC)c1C (configuration not stated) do in these assays?
CYP2C9 act: 0.7; PLK1 PBD inh: -30; CYP2C9 inh: 27; PLK1 kinase inh: -7; CYP2C19 inhib: 6; CYP2C19 act: 0.9

How did Cc1cccc(CCNC(=O)C2CCC(=O)N2Cc2ccc(F)cc2)c1 (configuration not stated) do in these assays?
CYP2C9 act: 0.8; PLK1 PBD inh: -8; CYP2C9 inh: 22; PLK1 kinase inh: -8; CYP2C19 inhib: 15; CYP2C19 act: 0.8

How did CCCC(=O)NC(c1ccco1)c1c(O)ccc2ccccc12 (configuration not stated) do in these assays?
CYP2C9 act: 0.1; PLK1 PBD inh: -3; CYP2C9 inh: 90*; PLK1 kinase inh: -8; CYP2C19 inhib: 97*; CYP2C19 act: 0

What do the screens show for `CCN(CC)CCn1c2ccc(F)cc2c2nc(C)sc21`?
CYP2C9 act: 0.7; PLK1 PBD inh: -5; CYP2C9 inh: 27; PLK1 kinase inh: -10; CYP2C19 inhib: 28; CYP2C19 act: 0.7

How did COc1ccc2nc(NC(=O)C(NS(=O)(=O)c3cccc4nsnc34)C(C)C)sc2c1 (configuration not stated) do in these assays?
CYP2C9 act: 0.3; PLK1 PBD inh: 11; CYP2C9 inh: 74*; PLK1 kinase inh: -16; CYP2C19 inhib: 41; CYP2C19 act: 0.6

What do the screens show for `COCC(=O)Nc1ccc(S(=O)(=O)Nc2cc(C)nc(C)n2)cc1`?
CYP2C9 act: 1; PLK1 PBD inh: -11; CYP2C9 inh: -3; PLK1 kinase inh: -5; CYP2C19 inhib: -1; CYP2C19 act: 1

What do the screens show for `O=S(=O)(NC1CCCC1)c1cccc(S(=O)(=O)N2CCC(n3nnc4ccccc43)CC2)c1`?
CYP2C9 act: 0.3; PLK1 PBD inh: 27; CYP2C9 inh: 72*; PLK1 kinase inh: -1; CYP2C19 inhib: 75*; CYP2C19 act: 0.3

What do the screens show for `CCN1C(c2ccccc2)=C(c2ccccc2)S/C1=C/C=C1\SC(=S)N(C)C1=O`?
PLK1 PBD inh: -33; PLK1 kinase inh: 12

Results for CC(C)(C)NC(=O)C(c1ccccc1F)N(Cc1ccco1)C(=O)c1csnn1 (configuration not stated) ?
CYP2C9 act: 1; PLK1 PBD inh: -15; CYP2C9 inh: -4; PLK1 kinase inh: 0; CYP2C19 inhib: 16; CYP2C19 act: 0.8

What do the screens show for `O=C(CSc1nn(-c2ccccc2)c(=S)s1)Nn1cnnc1`?
CYP2C9 act: 0; CYP2C9 inh: 98*; CYP2C19 inhib: 64*; CYP2C19 act: 0.4

How did CCN(CC)c1ccc(NC(=O)c2ccccc2F)cc1 do in these assays?
CYP2C9 act: 3*; PLK1 PBD inh: -18; CYP2C9 inh: -200; PLK1 kinase inh: -4; CYP2C19 inhib: 20; CYP2C19 act: 0.8

Results for COc1cc2ccccc2cc1C(=O)O ?
CYP2C9 act: 0.2; PLK1 PBD inh: -14; CYP2C9 inh: 82*; PLK1 kinase inh: 5; CYP2C19 inhib: 21; CYP2C19 act: 0.8

How did Cc1nc(-c2c(C(F)(F)F)noc2-c2ccc(O)cc2O)cs1 do in these assays?
CYP2C9 act: 0.9; PLK1 PBD inh: -21; CYP2C9 inh: 6; PLK1 kinase inh: -5; CYP2C19 inhib: 69*; CYP2C19 act: 0.3

Results for CCCCCn1c(N)c(-c2nc3ccccc3s2)c2c([N+](=O)[O-])nn(C)c(=O)c21 ?
CYP2C9 act: 0.3; PLK1 PBD inh: 21; CYP2C9 inh: 70*; PLK1 kinase inh: -10; CYP2C19 inhib: 9; CYP2C19 act: 0.9

Results for Cc1nc2c(C(=O)NCc3ccco3)cnn2c(C)c1Cc1ccc(F)cc1Cl ?
CYP2C9 act: 1; PLK1 PBD inh: 11; CYP2C9 inh: 4; PLK1 kinase inh: -11; CYP2C19 inhib: 14; CYP2C19 act: 0.9

Results for O=C(CSc1nnc(CCc2ccccc2)n1-c1ccc(Cl)cc1)NCc1ccccc1 ?
CYP2C9 act: 0.1; PLK1 PBD inh: -12; CYP2C9 inh: 89*; PLK1 kinase inh: 2; CYP2C19 inhib: 84*; CYP2C19 act: 0.2

Results for O=C(CN1C(=O)CCS(=O)(=O)c2ccccc21)Nc1cccc(Cl)c1 ?
PLK1 PBD inh: 10; PLK1 kinase inh: -11

How did COc1ccc(S(=O)(=O)Nc2ccc(F)cc2)cc1N(C)S(=O)(=O)c1ccc(Cl)cc1 do in these assays?
CYP2C9 act: 0.3; PLK1 PBD inh: -2; CYP2C9 inh: 67*; PLK1 kinase inh: -10; CYP2C19 inhib: 52*; CYP2C19 act: 0.5

How did Cc1sc2nc(SCC(=O)N(C)C)[nH]c(=O)c2c1C do in these assays?
CYP2C9 act: 0.5; PLK1 PBD inh: 11; CYP2C9 inh: 54*; PLK1 kinase inh: 10; CYP2C19 inhib: 34; CYP2C19 act: 0.7

What do the screens show for `O=C(CSc1oc(-c2ccco2)nc1S(=O)(=O)c1ccc(Cl)cc1)NCC1CCCO1` (configuration not stated)?
CYP2C9 act: 0.6; PLK1 PBD inh: 15; CYP2C9 inh: 35; PLK1 kinase inh: -15; CYP2C19 inhib: 76*; CYP2C19 act: 0.2

High-throughput results deposited in PubChem by several laboratories.
